Results reported in ChEMBL document CHEMBL3988442, “University of Dundee, Small-Polar-MMV Screening Library” (2021).
Among all 38,000 compounds or so, about 1,200 (3.2%) showed an effect of 50% or more. The median lay at about -58%. The full list was thinned out, with strong results kept by preference.

Each molecule was assayed on Plasmodium falciparum (assay: Calibr Malaria Delayed Death Assay SOP). Details: concentration 4.99e-06 (unit not given; other assays of the set use mol/L).
Type: functional, organism-based
Design: scale not given: in the data most compounds retested in dose-response had high values

Row | SMILES | Percent Effect [%]
1 | Cn1cc(CN2CCCC(CCc3ccc(F)c(F)c3)C2)cn1 (stereo not drawn) | 69.99
2 | CO[C@H]1CO[C@@]2(CCCN(C(=O)C3CC=CC3)C2)C1 | -81.44
3 | COc1cccc(CN2CC(=O)N(c3ccccc3C)CC2C)c1OC (stereo not drawn) | 52.42
4 | Cc1cc(F)c(S(=O)(=O)Nc2ccn(CCC#N)n2)cc1F | -82.35
5 | O=C(C1CC(c2ccccc2)=NO1)N1CCc2ccccc21 (stereo not drawn) | -20.98
6 | CCC(CC)NC(=O)c1cccnc1N1CCCC1c1ccccn1 (stereo not drawn) | -135.6
7 | CCOCC1CN(Cc2ccc(OC)cc2)Cc2nn(CC3CC3)cc21.O=C(O)C(F)(F)F (stereo not drawn) | -47.96
8 | O=C(O)C(F)(F)F.O=C(O)c1cc(NS(=O)(=O)c2ccc(Cl)s2)ccc1N1CCOCC1 | -83.84
9 | Cc1c(C)n(CC(O)CN2CCOCC2)c2c(Cl)cccc12.Cl (stereo not drawn) | -18.53
10 | O=c1cc(N2CCCCC2)cnn1CC(O)C(F)(F)F (stereo not drawn) | -156.3
11 | COc1ccc(-c2nonc2N)cc1 | -30.35
12 | O=C(NC1CCN(c2ccccc2OC(F)F)C1)c1cccnc1 (stereo not drawn) | -43.56
13 | O=C(NC1CC2(CCN(CCO)CC2)c2ccccc21)c1ccno1.O=C(O)C(F)(F)F (stereo not drawn) | -16.34
14 | Cc1nc2c(c(NCc3nc4ccccc4s3)n1)CCNCC2 | 71.13
15 | CNC(=O)C1(c2cnccn2)CCCN1C(=O)c1cccnc1OC (stereo not drawn) | -138.6
16 | Cc1cc(CN2CCN(Cc3cc(C#N)ccc3F)CC2)no1 | -43.24
17 | Cc1cc(S(=O)(=O)NCC2CNCCOC2)c(C)cc1Cl (stereo not drawn) | 75.13
18 | COc1cccc(CNCCNS(=O)(=O)Cc2ccccc2)c1 | 54.45
19 | CCN1CC2(CCC1=O)CCN(Cc1cscn1)CC2 | -71.85
20 | Cc1ccc(SC2CCCC2)c(C(=O)NCc2n[nH]c(=O)[nH]2)c1 | -25.99

Row | SMILES | Percent Effect [%]
21 | CCc1cnc(C)nc1NCCN1CCC(O)CC1 | -33.54
22 | Cn1c(N2CCOCC2)nc2cc(C(=O)N3CC(O)CO3)ccc21 (stereo not drawn) | -166.7
23 | CCN1CC(c2ccccc2)CC2(CCN(Cc3ncc[nH]3)CC2)C1 (stereo not drawn) | 87.85
24 | COC1CCN(C(=O)C2CCCC2)CC(=O)N(C)c2ccccc21 (stereo not drawn) | -134
25 | CN(C)C(C)(C)CNCc1cn(C)nc1-c1cccnc1.Cl | -6.426
26 | Cc1ccc(-n2cc(CN3CCOCC(CN(C)C)C3)cn2)cc1C (stereo not drawn) | 38.47
27 | COc1ncc(C2(O)CCN(Cc3cccc(F)c3F)CC2)c(OC)n1.Cl | -65.3
28 | CCC(Nc1nc(C)nc2onc(C)c12)c1cccs1 (stereo not drawn) | 19.14
29 | Fc1ccc(CN2CCC3(CCCN(c4nncs4)C3)C2)cc1.O=C(O)C(F)(F)F (stereo not drawn) | -107.3
30 | O=C(C(CNCc1cccc(O)c1)c1ccccc1)N1CCOCC1 (stereo not drawn) | -54.71
31 | CNC(=O)C1CCN(S(C)(=O)=O)CC1 | -158.4
32 | CC(=O)N(C)CC(=O)NC(C)c1ccc(OCCC(C)C)cc1 (stereo not drawn) | -42.24
33 | Cc1nc(O)cc(C2CCCN(Cc3c(Cl)cncc3Cl)C2)n1 (stereo not drawn) | -29.03
34 | Clc1cc(NCc2ncc[nH]2)nc2[nH]ccc12 | -55.12
35 | CSCCCN1CCN(c2ccc(Cl)cn2)CC1 | 28.74
36 | CCCc1nnc(N2CCN(Cc3ccccc3OC)CC2)o1 | -122.5
37 | COCCN1C[C@@H]2[C@@H](OC)CCN(Cc3cccs3)[C@@H]2C1.O=C(O)C(F)(F)F.O=C(O)C(F)(F)F | 66.16
38 | Clc1cccc2c3c([nH]c12)CCN(Cc1cc2n(n1)CCNC2)C3 | 78.46
39 | Cc1cn2c(n1)C(CNCc1cccc3c1OCO3)CCC2 (stereo not drawn) | 81.04
40 | CC(C)[C@H](CO)Nc1nccc(-c2c[nH]nc2-c2ccncc2)n1 | 83.09

Row | SMILES | Percent Effect [%]
41 | CC(C)(C#N)c1ccccc1CN(CCO)Cc1ccsc1 | -17.47
42 | c1coc(-c2nnc(CN(Cc3cccs3)CC3CCCO3)o2)c1 (stereo not drawn) | -56.15
43 | O=C(O)C(F)(F)F.O=C(O)C(F)(F)F.c1ccc(CN2C[C@H]3CCC[C@@]3(COCC3CC3)C2)nc1 | -73.03
44 | O=C(Nc1nncs1)N1CCC(c2ccc(O)cc2)CC1 | -154
45 | COc1nn(C)cc1-c1nnc(SCc2cccnc2)n1C | -46.9
46 | O=C(c1scc2c1OCCO2)N1CCOC(Cc2cccc(F)c2)C1 (stereo not drawn) | -44.17
47 | COc1ccc(C2(C(=O)NC3CCc4nccn4C3)CCCC2)cc1 (stereo not drawn) | 46.07
48 | O=C1CCNc2ccc(F)cc2CN1Cc1ccccc1 | -35.83
49 | O=S1(=O)CCN2C(=N1)Oc1ccc(S(=O)(=O)N3CCCC3)cc12 | -88.45
50 | NC(=O)c1ccc(CN2CCCC(N3CCCCCC3)C2)cc1 (stereo not drawn) | -140
51 | O=C(Nc1cn[nH]c1)NC1CCN(c2ccccc2OC(F)F)C1 (stereo not drawn) | -124.3
52 | O=C1OCCN1CCCN1CCCC1c1ccc(O)cc1 (stereo not drawn) | -1.685
53 | CCCN(CCC)c1ncc(S(=O)(=O)c2ccccc2)c(N)n1 | -11.95
54 | O=S(=O)(Cc1cccc(F)c1)NCC(O)Cc1ccccc1 (stereo not drawn) | -87.6
55 | CCOc1ccc(CNC(=O)N2CCCC(CO)C2)cc1F (stereo not drawn) | -13.27
56 | O=C(CCc1ccccc1)NCC1CCN(Cc2cccs2)CC1 | -10.35
57 | CCCOc1cc(C)ccc1NC(=O)NCCNC(=O)C(C)C | -67.23
58 | c1cnnc(N2CCCC2CNc2ncnc3c2CCC3)c1 (stereo not drawn) | -141.7
